Our source for the inhibition of ligand binding values is PubChem BioAssay AID1211 (NMMLSC, 2008).

This test concerns the target Estrogen receptor (Homo sapiens) (UniProt P03372). The experiment in a line: ERalpha ligand binders by competition, primary screen, cell-based, Cos7 ERalpha-GFP, flow cytometry (AID 1211).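 Also: 0% = DMSO vehicle wells and 100% = no E2-Alexa633 signal left.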 Conditions: fluorescent ligand competition, stronger effect = higher value. For orientation: Flow cytometry measures light scatter and fluorescence of single cells or particles in a stream.

Active and inactive are the calls of the source. No rule for the calls is given here.

Sequence of Estrogen receptor (Homo sapiens) (P03372 whole entry, looked up): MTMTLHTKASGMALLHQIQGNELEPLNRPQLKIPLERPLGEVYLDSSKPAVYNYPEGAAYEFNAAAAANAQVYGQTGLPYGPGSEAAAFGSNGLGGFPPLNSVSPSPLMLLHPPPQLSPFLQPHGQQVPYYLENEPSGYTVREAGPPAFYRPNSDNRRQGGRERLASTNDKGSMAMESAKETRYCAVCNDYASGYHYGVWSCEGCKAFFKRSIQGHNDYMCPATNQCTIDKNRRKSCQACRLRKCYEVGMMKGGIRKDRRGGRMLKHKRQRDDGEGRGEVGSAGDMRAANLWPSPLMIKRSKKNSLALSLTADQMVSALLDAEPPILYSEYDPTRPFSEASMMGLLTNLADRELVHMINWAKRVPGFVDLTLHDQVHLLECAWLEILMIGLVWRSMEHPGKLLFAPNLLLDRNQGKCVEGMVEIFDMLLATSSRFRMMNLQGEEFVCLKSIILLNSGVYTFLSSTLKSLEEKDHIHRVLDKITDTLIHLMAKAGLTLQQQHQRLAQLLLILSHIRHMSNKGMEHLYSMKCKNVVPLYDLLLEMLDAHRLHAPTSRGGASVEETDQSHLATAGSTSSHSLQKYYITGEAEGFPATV

Regarding `O=C(Cc1coc2cc3c(cc12)CCC3)OCc1cc(=O)n2c(n1)sc1ccccc12`, the inhibition of ligand binding is, setting by setting: (at 10 µM) 31% (inactive); (binding inhibition, at 0.1 µM) 9%.

Turning to `Nc1nc2c(s1)CCc1c-2cnn1-c1ccccc1`, the inhibition of ligand binding (at 10 µM) is 13% (inactive) and the inhibition of ligand binding (binding inhibition, at 0.1 µM) is 21%.

With `CCCc1nnc2n1N=C(c1ccc(-c3cc(Cl)ccc3Cl)o1)CS2`, the inhibition of ligand binding by setting is: (at 10 µM) 47% (inactive); (binding inhibition, at 0.1 µM) 27%.

On to `Cc1ccc(C(=O)ONc2ccc(N=NC(=O)c3ccccc3O)cc2)cc1`, for which the inhibition of ligand binding by setting is: (at 10 µM) 39% (inactive); (binding inhibition, at 0.1 µM) 37%.

Regarding `Nc1ccc2oc(-c3ccc4nc[nH]c4c3)nc2c1`, the inhibition of ligand binding was 31% (inactive) (at 10 µM) and 55% (binding inhibition, at 0.1 µM).

As to `COc1ccc2c(c1OC)C(=O)N1N=C(c3ccc(O)cc3)CC21` (stereo unspecified), the inhibition of ligand binding (at 10 µM) was 0% (inactive) and the inhibition of ligand binding (binding inhibition, at 0.1 µM) was determined as 30%.

For the molecule `CCOC(=O)Cn1cnc2sc3c(c2c1=O)CCC3`, the inhibition of ligand binding runs as follows: (at 10 µM) 23% (inactive); (binding inhibition, at 0.1 µM) 13%.

On to `Cc1oc(-c2ccc(Cl)cc2)cc1-c1nn2c(-c3ccoc3C)nnc2s1`, for which the inhibition of ligand binding was 68% (active) (at 10 µM) and 34% (binding inhibition, at 0.1 µM).

For `O=C(Nc1ccc(O)cc1)C1CC=CCC1` (stereo unspecified), the inhibition of ligand binding (at 10 µM) was 6% (inactive) and the inhibition of ligand binding (binding inhibition, at 0.1 µM) was determined as 9%.

In the case of `COC(=O)c1ccc(CC(=O)c2ccc(O)cc2O)o1`, the inhibition of ligand binding (at 10 µM) was 32% (inactive) and the inhibition of ligand binding (binding inhibition, at 0.1 µM) is 9%.

In the case of `Nc1ccc2nc(-c3cc(Cl)c(N)c(Cl)c3)[nH]c2c1`, the inhibition of ligand binding (at 10 µM) was 18% (inactive) and the inhibition of ligand binding (binding inhibition, at 0.1 µM) amounted to 6%.

Turning to `CC(Oc1ccc(Cl)cc1Cl)C(=O)Nc1ccc2oc(-c3ccncc3)nc2c1` (stereo unspecified), the inhibition of ligand binding was 48% (inactive) (at 10 µM) and 40% (binding inhibition, at 0.1 µM).

As to `O=C(Nc1ccc(O)cc1C(=O)O)c1ccc2c(c1)C(=O)N(Cc1ccco1)C2=O`, the inhibition of ligand binding is 33% (active) (at 10 µM) and 86% (binding inhibition, at 0.1 µM).

As to `Cc1ccccc1OCC1Cc2c(nc(N)c(C#N)c2N)O1` (stereo unspecified), the inhibition of ligand binding is 31% (inactive) (at 10 µM) and 13% (binding inhibition, at 0.1 µM).

`Cc1cc(NC(=O)CSc2cn(CCNC(=O)c3ccc(Cl)cc3)c3ccccc23)no1`: the inhibition of ligand binding is 15% (inactive) (at 10 µM) and 37% (binding inhibition, at 0.1 µM).

Take `COc1cc2c(cc1OC)C(Cc1ccc(O)cc1)NCC2` (stereo unspecified): the inhibition of ligand binding by setting is: (at 10 µM) 26% (inactive); (binding inhibition, at 0.1 µM) 32%.

In the case of `COc1ccc(OC)c(C(=O)CSc2nnc(-c3ccc(OC)c(OC)c3)o2)c1`, the inhibition of ligand binding reads like this: (at 10 µM) 23% (inactive); (binding inhibition, at 0.1 µM) 58%.

`CCCCCCNC(=O)c1cc(-c2ccco2)nc2ccccc12`: the inhibition of ligand binding (at 10 µM) was 40% (inactive) and the inhibition of ligand binding (binding inhibition, at 0.1 µM) came to 44%.

In the case of `Cc1nnc(SCC(=O)NC(=O)NCc2ccco2)n1Cc1ccccc1`, the inhibition of ligand binding (at 10 µM) is 8% (inactive) and the inhibition of ligand binding (binding inhibition, at 0.1 µM) was 12%.

On to `C[C@]12CC[C@@H]3c4ccc(O)cc4[C@@H](O)C[C@H]3[C@@H]1CC[C@@H]2O`, for which the inhibition of ligand binding by setting is: (at 10 µM) 64% (active); (binding inhibition, at 0.1 µM) 78%.

As for `Nc1nc(-c2ccc3c(c2)NC(=O)CO3)cs1`, the inhibition of ligand binding is, setting by setting: (at 10 µM) 32% (inactive); (binding inhibition, at 0.1 µM) 12%.

In the case of `COc1cc(C(Nc2ccccn2)c2ccc3ccc(C)nc3c2O)cc(OC)c1O` (stereo unspecified), the inhibition of ligand binding was 54% (inactive) (at 10 µM) and 16% (binding inhibition, at 0.1 µM).

For `Oc1ccc(-c2cn3cc(C(F)(F)F)ccc3n2)cc1`, the inhibition of ligand binding is 29% (inactive) (at 10 µM) and 7% (binding inhibition, at 0.1 µM).

On to `COc1ccc(C(N)CCc2ccc(C)o2)cc1` (stereo unspecified), for which the inhibition of ligand binding by setting is: (at 10 µM) 30% (inactive); (binding inhibition, at 0.1 µM) 39%.

For `CCCc1nc2sc3ccccc3c(=O)c2c(=O)n1Cc1ccco1`, the inhibition of ligand binding is, setting by setting: (at 10 µM) 42% (inactive); (binding inhibition, at 0.1 µM) 1%.

Consider `CCOC(=O)CSc1nn(C)c(=S)s1`, for which the inhibition of ligand binding by setting is: (at 10 µM) 52% (inactive); (binding inhibition, at 0.1 µM) 38%.

As to `Cc1ccc(S(=O)(=O)NCCn2c(C)cc3ccccc32)cc1`, the inhibition of ligand binding (at 10 µM) is 49% (inactive) and the inhibition of ligand binding (binding inhibition, at 0.1 µM) was found to be 17%.

Turning to `COc1ccccc1/C=c1\sc2nc(-c3ccco3)nn2c1=O`, the inhibition of ligand binding is 40% (inactive) (at 10 µM) and 25% (binding inhibition, at 0.1 µM).

For `Oc1ccc(C2=Nn3c(nnc3-c3ccco3)SC2)cc1O`, the inhibition of ligand binding was 32% (inactive) (at 10 µM) and 27% (binding inhibition, at 0.1 µM).

Consider `CCc1oc2ccccc2c1C(=O)c1cc(Br)c(O)c(Br)c1`, for which the inhibition of ligand binding was 0% (inactive) (at 10 µM) and 20% (binding inhibition, at 0.1 µM).

Regarding `O=C(NCc1ccco1)c1cc2cc3ccc(Cl)cc3nc2o1`, the inhibition of ligand binding (at 10 µM) was 49% (inactive) and the inhibition of ligand binding (binding inhibition, at 0.1 µM) turned out to be 30%.

For `CCc1ccc(Nc2nc(N)nc(CSc3nnnn3-c3ccccc3)n2)cc1`, the inhibition of ligand binding by setting is: (at 10 µM) 49% (inactive); (binding inhibition, at 0.1 µM) 16%.

For `COc1ccccc1N1CCN(C(=O)c2ccc3nc(-c4ccco4)c(-c4ccco4)nc3c2)CC1`, the inhibition of ligand binding reads like this: (at 10 µM) 36% (active); (binding inhibition, at 0.1 µM) 82%.

Regarding `O=c1cc(CSc2nnc(-c3cccs3)n2Cc2ccccc2)nc2sc3ccccc3n12`, the inhibition of ligand binding reads like this: (at 10 µM) 49% (inactive); (binding inhibition, at 0.1 µM) 28%.

For the molecule `CC1(C)OC(C)(C)/C(=C/Nc2ccc(O)cc2)C1=O`, the inhibition of ligand binding is, setting by setting: (at 10 µM) 10% (inactive); (binding inhibition, at 0.1 µM) 12%.

Regarding `O=C(Cc1ccccc1)Nc1ccc2oc(-c3cccnc3)nc2c1`, the inhibition of ligand binding (at 10 µM) was 32% (inactive) and the inhibition of ligand binding (binding inhibition, at 0.1 µM) turned out to be 44%.

As to `Cc1nn(-c2ccccc2)c2sc(C(=O)c3c(N)n(C)c(=O)n(C)c3=O)cc12`, the inhibition of ligand binding by setting is: (at 10 µM) 0% (inactive); (binding inhibition, at 0.1 µM) 16%.

With `CC(C)(C)NC(=O)c1ccc2c(c1)C1C3CCC(C3)C1C(c1ccccc1)N2` (stereo unspecified), the inhibition of ligand binding reads like this: (at 10 µM) 70% (active); (binding inhibition, at 0.1 µM) 9%.

For the molecule `CCC(=O)Oc1ccc(/C(CC)=C(\CC)c2ccc(OC(=O)CC)cc2)cc1`, the inhibition of ligand binding (at 10 µM) is 77% (active) and the inhibition of ligand binding (binding inhibition, at 0.1 µM) came out at 86%.

Consider `COc1cc2c(cc1OC)C(Cc1ccc(O)cc1)N(C)CC2` (stereo unspecified), for which the inhibition of ligand binding by setting is: (at 10 µM) 0% (inactive); (binding inhibition, at 0.1 µM) 16%.

`O=Cc1cn(-c2ccccc2)nc1-c1cc2c(ccc3ccccc32)oc1=O`: the inhibition of ligand binding by setting is: (at 10 µM) 40% (inactive); (binding inhibition, at 0.1 µM) 55%.

For `O=C1/C(=C\c2ccco2)SC(=S)N1c1ccc(O)cc1`, the inhibition of ligand binding was 61% (inactive) (at 10 µM) and 31% (binding inhibition, at 0.1 µM).

As to `O=C(Cc1ccc(S(=O)(=O)N2CCOCC2)s1)Nc1nc2c(s1)CCCC2`, the inhibition of ligand binding (at 10 µM) is 46% (inactive) and the inhibition of ligand binding (binding inhibition, at 0.1 µM) came out at 32%.
